JMJD2A Tudor inh: JMJD2A Tudor domain (human) inhibition | O75164 | AlphaScreen JMJD2A-Tudor / H3K4me3 peptide binding | hit rate 4.4% among 390,000 | Potency, µM (titrated, usually from 114 µM), for inactives: top-dose activity change, negative = inhibition, hits mostly inhibitors; further: on the % scale 0 is the no-effect control and ±100 the full control effect; nearly all actives have a fitted effect of over 50% in size
Sfp inh: blocks B. subtilis Sfp PPTase activity; Biochemical Sfp PPTase activity, qHTS; AID 1490; hit rate 3.5% among 310,000; Potency, µM, for inactives: largest response in the series, negative = inhibition, hits mostly inhibitors; Q9F4F7;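 further: the enzyme is Sfp with the accession as filed and its product quenches rhodamine fluorescence; 0% = enzyme reaction without inhibitor and -100% = no enzyme wells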
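Buffer: 50 mM Hepes-Na pH 7.6, 10 mM MgCl2, 0.01% Nonidet P-40, 0.01% BSA. Enzyme 15 nM, pre-exposed to compound 15 min; substrates then added and fluorescence change tracked over 30 min.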
BAZ2B inh: blocks human BAZ2B. Q9UIF8. AlphaScreen BAZ2B-H3K14Ac peptide displacement. Potency, µM (highest dose often 114 µM), for the others: at the highest dose activity change, negative = inhibition, actives largely listed as inhibitors. hit rate 4.4% among 360,000. AID 504333; further: on the % scale 0 is the no-effect control and ±100 the full control effect; nearly all actives have a fitted effect of over 60% in size
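BAZ2B (50 nM) with biotin-H3(5-23)K14Ac peptide (50 nM) in PBS pH 7.4, 0.01% Tween-20, preformed 30 min, then compound 30 min at room temperature; top concentration 110uM. AlphaScreen streptavidin donor/nickel chelate acceptor beads (10 ug/mL final), 20 min dark, signal read.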
HP1b chromo inh: HP1-beta chromodomain-methylated histone interaction inhibition. hit rate 0.56% among 390,000. Potency, µM (top dose mostly 114 µM), for inactives: at the highest dose activity change, negative = inhibition, usual class: inhibitors. AlphaScreen HP1-beta / biotin-H3K9me3 peptide binding. AID 540317; further: nearly all actives have a fitted effect of over 70% in size
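HP1-beta protein (50 nM final) preincubated 30 min at room temperature with biotinylated H3(1-18)K9me3 peptide (50 nM) in PBS pH 7.4, 0.01% Tween-20, then compound added for 30 min. AlphaScreen streptavidin donor/nickel chelate acceptor beads (10 ug/mL final), 30 min dark, luminescence read.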
ALOX12 inh: inhibitors of human 12S-lipoxygenase ALOX12; AID 1671190; Potency, µM (doses to about 108 µM), for the others: at the top dose activity change, negative = inhibition, most hits filed as inhibitors; hit rate 1.1% among 580,000; purified 12hLO, xylenol orange hydroperoxide absorbance; further: on the % scale 0 is the no-effect control and ±100 the full control effect
Target sequence (P18054 whole entry, looked up): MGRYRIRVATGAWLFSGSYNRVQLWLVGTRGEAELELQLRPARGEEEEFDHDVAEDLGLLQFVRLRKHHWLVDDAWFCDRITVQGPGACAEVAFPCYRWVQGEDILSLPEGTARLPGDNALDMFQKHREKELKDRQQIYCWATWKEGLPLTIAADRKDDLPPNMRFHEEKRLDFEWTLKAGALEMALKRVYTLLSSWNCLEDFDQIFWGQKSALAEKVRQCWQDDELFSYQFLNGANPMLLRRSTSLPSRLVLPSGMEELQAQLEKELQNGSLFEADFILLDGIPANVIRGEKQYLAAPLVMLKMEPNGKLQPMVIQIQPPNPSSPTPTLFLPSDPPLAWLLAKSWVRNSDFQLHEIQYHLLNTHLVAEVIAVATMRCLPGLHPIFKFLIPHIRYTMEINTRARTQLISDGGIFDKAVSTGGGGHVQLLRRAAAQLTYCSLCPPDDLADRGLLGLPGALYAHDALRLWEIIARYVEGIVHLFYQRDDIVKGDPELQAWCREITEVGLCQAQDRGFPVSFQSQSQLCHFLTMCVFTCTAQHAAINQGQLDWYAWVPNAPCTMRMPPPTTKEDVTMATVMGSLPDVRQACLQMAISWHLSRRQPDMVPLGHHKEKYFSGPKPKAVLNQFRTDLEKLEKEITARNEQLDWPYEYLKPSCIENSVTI
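Hydroperoxide product was detected by ferrous iron/xylenol orange as the 573 to 405 nm absorbance ratio. Arachidonic acid at 40 uM (final) was turned over for 30 min at room temperature by 150 nM human 12hLO, pH 7.0 Hepes buffer, after 15 min compound preincubation.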
G9a block: blocks human histone lysine methyltransferase G9a | G9a H3K9 monomethylation, AlphaScreen, 2 h | Potency, µM (doses to about 102 µM), for inactives: at the highest dose activity, negative = inhibition, actives largely listed as inhibitors | hit rate 8.8% among 350,000 | AID 504332; further: on the % scale 0 is the no-effect control and ±100 the full control effect; nearly all actives have a fitted effect of over 75% in size
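Chemiluminescent proximity detection of H3K9 monomethylation, read after 10 min bead incubation in the dark. Reaction: 20 nM G9a, 500 nM biotin-H3K9 peptide, 20 uM SAM cofactor, 2 h, room temperature, following 15 min enzyme-compound preincubation.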
* hit, by the source's call; u = inconclusive; x = no result shown; [ ] = another dose, or the depositor's remark. Hits are enriched below; roughly 8.7% of the tested compounds scored in any of these assays. The call rests on the fitted dose curve; in most records, active means well fitted curve in the direction sought with a large enough effect; inconclusive means small, poorly fitted or top-dose-only effect, or another doubt; inactive means no such curve, though single readings can be large; an effect the other way counts as inactive or inconclusive. Potency means the concentration at half of the fitted maximal effect.

SMILES	JMJD2A Tudor inh	Sfp inh	BAZ2B inh	HP1b chromo inh	ALOX12 inh	G9a block
COc1ccc(NS(=O)(=O)c2ccc(NC(=O)c3ccccn3)cc2)cc1	-17%	x	6%	17%	38%	-3%[12.7 µM]
Cc1cc(NO)nc(-c2ccc(Br)cc2)n1	20µM*	u	x	u	u	u
CCCC1(c2ccccc2)NC(=O)N(CC(=O)N(C)Cc2c(F)cccc2Cl)C1=O (stereo not drawn)	25µM*	11%	-13%	-12%	-25%	18%[59 µM]
COc1cccc(C(=O)Nc2ccc(NC(=O)C3CC3)nc2)c1	-15%	14%	-10%	-11%	u	40µM*
FC(F)(F)c1ccc2nnc(SCc3c(Cl)cccc3Cl)n2c1	x	x	x	x	-3%	x
Cc1cc(C(=O)COc2ccccc2C#N)c(C)n1CCC(C)C	x	x	x	x	-45%	x
CCS(=O)(=O)N1CC(n2cc(C(=O)NCC3CC3)nn2)C1	x	x	x	x	16%	x
CCc1noc(-c2ccn3c(CNC(=O)c4cccc(Cl)c4)nnc3c2)n1	x	x	x	x	34%	x
Cc1n[nH]c(=S)n1/N=C/c1ccccc1OCc1ccc(Cl)cc1Cl	-11%	4%	2%	42%	5%	13%[59 µM]
COc1ccc(OCc2nc(C#N)c(N3CCN(C)CC3)o2)cc1	x	x	x	x	-4%	x
CN(C)c1ccc(/C=C(\NC(=O)c2ccccc2)C(=O)NCc2cccnc2)cc1	-10%	13%	-17%	-3%	-27%	40µM*
Cc1nc(N)sc1-c1csc(Nc2cccc(O)c2)n1	u	-21%	56µM*	u	u	45µM*
Cc1ccc(-c2nnc(Nc3cccc(Cl)c3)c3ccccc23)cc1S(=O)(=O)N1CCN(C)CC1	u	x	u	6%	-9%	7.9µM*
CCCCn1c(-n2nc(CC)cc2CC)nc2c1c(=O)n(CC(N)=O)c(=O)n2C	x	x	x	x	16%	x
CCCCCCCCS(=O)CCC(=O)O (stereo not drawn)	1%	5%	-9%	39%	25µM*	22µM*
C=CCNC(=S)N1CCN(c2ncc3c(=O)c(C(=O)O)cn(CC)c3n2)CC1	50µM*	11%	-38%	22%	-17%	x
Cc1ccccc1/[N+]([O-])=C/c1ccccc1	x	x	x	x	-5%	x
COc1ccc2nc(SCC(=O)c3cc(C)n(C)c3C)[nH]c2c1	x	x	x	x	27%	x
O=C(Cc1ccccc1)N1CCC2(CC1)CC(N(Cc1ccc(F)cc1)C1CC1)CCO2 (stereo not drawn)	x	x	x	x	11%	x
N#Cc1nc(-c2ccccc2)oc1NCc1ccc2c(c1)OCO2	x	x	x	x	-9%	x
Cc1ccc(-c2nnc(-c3ccc(Br)cc3)o2)o1	1%	24%	-6%	32%	-3%	17%[12.7 µM]
CCOC(=O)N1CCN(S(=O)(=O)c2ccc(C(=O)N(CCN(CC)CC)c3nc4ccc(C)cc4s3)cc2)CC1	u	-9%	u	-18%	6%	50µM*
Cn1nccc1C(=O)N1CCC[C@H](n2c(=O)n(C)c3cccnc32)C1	x	x	x	x	-5%	x
CN1CCC(N[C@H]2CC(C)(C)[C@@H]3C[C@@](C)(O)CC[C@]23CCC(=O)N2CCOCC2)CC1	x	x	x	x	-16%	x
CCc1nnc(N/N=C/c2cc(Br)c(O)cc2O)n1N	79µM*	50µM*	50µM*	41%	12%	50µM*
SMILES	JMJD2A Tudor inh	Sfp inh	BAZ2B inh	HP1b chromo inh	ALOX12 inh	G9a block
Cc1n[nH]c(=S)n1/N=C/c1ccc(OCc2ccc(Cl)cc2)cc1	-21%	-24%	3%	32%	u	u
COc1cc2nc(N(CCCN(C)C)C(=O)c3ccc(C(=O)c4ccccc4)cc3)sc2cc1OC	u	x	u	u	u	50µM*
Cc1noc(-c2ccc(S(=O)(=O)N3C[C@H](C4CC4)[C@@H](N)C3)o2)c1C	x	x	x	x	63%	x
COc1ccc2[nH]c3c(=S)nc[nH]c3c2c1	1.6µM*	50µM*	-31%	-21%	u	3.5µM*
Cc1cccc(OCCSc2nc(N)cc(N)n2)c1	-12%[11.4 µM]	45µM*	u	-10%	u	x
COc1ccc2nc(NC(=O)CSc3nc4ccccc4o3)sc2c1	-6%	-2%	29%	16%	488%	23%[12.7 µM]
